Source: PubChem BioAssay (Tox21)
“And” between values parts separate entries of the source, which are not always exact repeats. Equal values may be shown once. Results filed as inconclusive are left out. Entries that show only a call come without a potency. Some compounds were tested as several samples or in several runs, with calls that do not always agree. The source made the active and inactive calls. The call rests on the fitted dose curve; in most records, active means well fitted curve in the direction sought with a large enough effect in the repeat runs; inconclusive means weak or mixed curves; inactive means no such curve, though single readings can be large; an effect the other way counts as inactive or inconclusive.

What was measured:
[1] = Human pregnane X receptor (PXR) small molecule agonists, qHTS cell viability counter screen (AID 1346977); further: nearly all actives have a fitted effect of over 50% in size
In short: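 Same-well viability read: CellTiter-Fluor added after 23 hr compound exposure, fluorescence measured 1 hr later. Cells were PXR-Luc HepG2 seeded at 2,000/well in 5% charcoal-stripped FBS medium, rested 5 hr before dosing at 37 C.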

[2] = Caspase-3/7 induction in HepG2 cells by small molecules, qHTS assay (AID 1346978); further: nearly all actives have a fitted effect of over 15% in size
In short: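 Caspase-3/7 induction was measured by Caspase-Glo 3/7 luminescence (30 min, room temperature) after a 17 hr compound exposure of wild-type HepG2 cells seeded at 2,000 per well and pre-incubated 5 hr.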

[3] = Caspase-3/7 induction in CHO-K1 cells by small molecules, qHTS cell viability counter screen (AID 1346979); further: nearly all actives have a fitted effect of over 35% in size; further: potency means the concentration at half of the fitted maximal effect
In short: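 Cytotoxicity counter screen: CellTiter-Fluor added to compound-treated wild-type CHO-K1 cells at 16 h (37C, 5% CO2), fluorescence measured 1 h later; same wells as caspase-3/7 measurement.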

[4] = Caspase-3/7 induction in CHO-K1 cells by small molecules, qHTS assay (AID 1346980); further: nearly all actives have a fitted effect of over 15% in size
In short: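 Luminescent Caspase-Glo 3/7 read (30min, room temperature) quantified apoptosis induction. Cells were wild-type CHO-K1, treated with compound for 17hr at 37 C and 5% CO2.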

[5] = Caspase-3/7 induction in HepG2 cells by small molecules, qHTS cell viability counter screen (AID 1346981); further: nearly all actives have a fitted effect of over 30% in size; further: potency means the concentration at half of the fitted maximal effect
In short: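 The parent HepG2 line is plated at 2,000 cells per well and rested 5 hr before compound pinning from DMSO stocks. Following a 16-hr treatment at 37 C, a fluorogenic live-cell substrate (CellTiter-Fluor) reports viability after 1 hr.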

[6] = target: Nuclear receptor subfamily 1 group I member 2 (Homo sapiens) (UniProt O75469); assay: Human pregnane X receptor (PXR) small molecule agonists, qHTS assay (AID 1346982); further: nearly all actives have a fitted effect of over 35% in size; further: potency means the concentration at half of the fitted maximal effect
Chain of Nuclear receptor subfamily 1 group I member 2 (Homo sapiens) (O75469 whole entry, looked up): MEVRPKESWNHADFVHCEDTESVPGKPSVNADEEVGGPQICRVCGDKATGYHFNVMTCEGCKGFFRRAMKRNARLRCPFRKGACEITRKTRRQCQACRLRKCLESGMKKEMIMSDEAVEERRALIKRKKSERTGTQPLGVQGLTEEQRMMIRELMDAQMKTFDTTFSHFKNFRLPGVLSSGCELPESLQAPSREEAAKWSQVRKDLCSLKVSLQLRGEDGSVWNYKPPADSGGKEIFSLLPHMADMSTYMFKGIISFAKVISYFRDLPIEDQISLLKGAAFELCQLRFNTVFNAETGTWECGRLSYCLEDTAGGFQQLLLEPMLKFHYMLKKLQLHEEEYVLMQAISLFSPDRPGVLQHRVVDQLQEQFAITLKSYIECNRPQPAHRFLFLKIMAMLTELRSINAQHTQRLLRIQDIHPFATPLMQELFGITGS
In short: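 After plating in 5% charcoal-stripped FBS and a 5 hr rest, PXR-Luc HepG2 cells received compounds in DMSO. Following 24 hr at 37 C, ONE-Glo was added and light output read.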

[7] = target: Cytochrome P450 2D6 (Homo sapiens) (UniProt P10635); assay: Cytochrome P450 Family 2 Subfamily D Member 6 (CYP2D6) small molecule antagonists: luciferase reporter qHTS assay (AID 1671196); further: nearly all actives have a fitted effect of over 50% in size; further: potency means the concentration at half of the fitted maximal effect
Chain of Cytochrome P450 2D6 (Homo sapiens) (P10635 whole entry, looked up): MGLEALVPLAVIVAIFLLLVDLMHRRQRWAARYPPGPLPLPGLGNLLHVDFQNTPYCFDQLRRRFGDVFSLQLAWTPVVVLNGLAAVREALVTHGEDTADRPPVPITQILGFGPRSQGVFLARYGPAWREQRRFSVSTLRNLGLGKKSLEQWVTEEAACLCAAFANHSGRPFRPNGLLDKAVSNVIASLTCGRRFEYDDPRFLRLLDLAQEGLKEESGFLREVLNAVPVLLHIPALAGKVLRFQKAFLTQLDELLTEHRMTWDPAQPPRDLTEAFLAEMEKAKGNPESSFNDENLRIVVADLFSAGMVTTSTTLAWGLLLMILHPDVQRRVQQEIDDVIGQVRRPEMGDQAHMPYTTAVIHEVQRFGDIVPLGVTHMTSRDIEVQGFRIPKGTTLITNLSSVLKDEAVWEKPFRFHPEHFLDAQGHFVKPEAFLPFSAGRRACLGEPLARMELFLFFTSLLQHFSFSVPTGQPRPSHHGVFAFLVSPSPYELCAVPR
In short: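 Quantitative HTS of Tox21 chemicals against CYP2D6 using a luminescent proluciferin substrate. After NADPH addition, 1 h room-temperature reaction; luminescence recorded 20 min post detection reagent.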

[8] = target: Cytochrome P450 2C9 (Homo sapiens) (UniProt P11712); assay: Cytochrome P450 Family 2 Subfamily C Member 9 (CYP2C9) small molecule antagonists: luciferase reporter qHTS assay (AID 1671198); further: nearly all actives have a fitted effect of over 50% in size; further: potency means the concentration at half of the fitted maximal effect
Chain of Cytochrome P450 2C9 (Homo sapiens) (P11712 whole entry, looked up): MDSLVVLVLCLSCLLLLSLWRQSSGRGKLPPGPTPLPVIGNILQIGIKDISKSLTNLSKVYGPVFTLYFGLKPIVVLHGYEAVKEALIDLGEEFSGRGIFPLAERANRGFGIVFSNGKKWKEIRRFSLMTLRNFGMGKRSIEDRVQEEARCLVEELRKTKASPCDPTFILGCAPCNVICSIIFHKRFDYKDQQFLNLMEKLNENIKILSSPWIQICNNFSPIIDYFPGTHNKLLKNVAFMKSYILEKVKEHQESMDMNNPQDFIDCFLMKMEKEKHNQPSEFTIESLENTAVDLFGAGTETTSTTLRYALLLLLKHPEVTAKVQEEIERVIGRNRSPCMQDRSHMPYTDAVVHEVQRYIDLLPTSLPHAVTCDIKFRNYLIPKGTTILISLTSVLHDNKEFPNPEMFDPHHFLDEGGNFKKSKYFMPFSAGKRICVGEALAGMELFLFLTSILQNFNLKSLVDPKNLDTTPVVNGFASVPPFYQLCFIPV
In short: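 Enzyme-substrate mix preincubated with compound 10 min at room temperature; reaction started with NADPH regeneration solution, 1 h 37C. Luminescent luciferin product read after 20 min detection reagent.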

[9] = target: Voltage-gated inwardly rectifying potassium channel KCNH2 (Homo sapiens) (UniProt Q12809); assay: Human Ether-a-go-go-Related Gene (hERG) channel small molecule antagonists: fluorescence cell-based qHTS assay (AID 1671200); further: series mostly up to about 77 µM; nearly all actives have a fitted effect of over 50% in size
Chain of Voltage-gated inwardly rectifying potassium channel KCNH2 (Homo sapiens) (Q12809 whole entry, looked up): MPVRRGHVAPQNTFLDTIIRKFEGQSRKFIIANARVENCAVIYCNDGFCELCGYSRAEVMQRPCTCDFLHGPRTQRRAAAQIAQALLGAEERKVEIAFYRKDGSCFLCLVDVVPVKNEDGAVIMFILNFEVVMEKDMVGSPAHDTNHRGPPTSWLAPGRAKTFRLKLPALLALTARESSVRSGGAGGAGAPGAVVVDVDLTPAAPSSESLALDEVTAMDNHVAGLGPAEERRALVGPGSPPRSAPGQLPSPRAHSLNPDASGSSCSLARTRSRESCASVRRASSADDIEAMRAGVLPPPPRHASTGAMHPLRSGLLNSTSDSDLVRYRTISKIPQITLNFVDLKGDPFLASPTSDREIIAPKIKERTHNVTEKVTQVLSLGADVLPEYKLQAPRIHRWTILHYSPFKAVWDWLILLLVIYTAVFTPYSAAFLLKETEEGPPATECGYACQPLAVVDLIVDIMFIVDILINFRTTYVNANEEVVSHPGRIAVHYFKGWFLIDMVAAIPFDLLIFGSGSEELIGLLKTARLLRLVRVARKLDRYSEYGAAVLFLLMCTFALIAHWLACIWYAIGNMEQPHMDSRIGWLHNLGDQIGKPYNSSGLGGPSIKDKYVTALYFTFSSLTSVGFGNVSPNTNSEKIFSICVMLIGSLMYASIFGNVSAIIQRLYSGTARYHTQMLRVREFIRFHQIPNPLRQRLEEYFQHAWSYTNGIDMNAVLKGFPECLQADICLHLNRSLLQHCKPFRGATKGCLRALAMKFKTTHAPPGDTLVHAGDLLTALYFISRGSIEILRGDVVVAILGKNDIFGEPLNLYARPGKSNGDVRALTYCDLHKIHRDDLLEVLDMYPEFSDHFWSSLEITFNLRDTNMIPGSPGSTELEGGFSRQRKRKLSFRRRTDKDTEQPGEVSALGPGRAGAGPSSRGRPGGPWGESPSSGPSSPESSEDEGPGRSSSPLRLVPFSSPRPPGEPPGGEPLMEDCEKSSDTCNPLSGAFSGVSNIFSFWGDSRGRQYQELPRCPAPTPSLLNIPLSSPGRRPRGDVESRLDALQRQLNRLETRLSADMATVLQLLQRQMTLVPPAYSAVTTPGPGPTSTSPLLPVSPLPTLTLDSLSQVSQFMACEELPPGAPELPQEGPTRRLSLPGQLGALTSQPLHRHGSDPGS
In short: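 Thallium flux as potassium surrogate: FluxOR II dye loaded 1 h at room temperature into hERG-expressing U2OS cells, then stimulus buffer added after 10 min. Kinetic 480 nm excitation/540 nm emission read, 2 min.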

[10] = target: Cytochrome P450 3A4 (Homo sapiens) (UniProt P08684); assay: Cytochrome P450 Family 3 Subfamily A Member 4 (CYP3A4) small molecule antagonists: luciferase reporter qHTS assay (AID 1671201); further: nearly all actives have a fitted effect of over 50% in size; further: potency means the concentration at half of the fitted maximal effect
Chain of Cytochrome P450 3A4 (Homo sapiens) (P08684 whole entry, looked up): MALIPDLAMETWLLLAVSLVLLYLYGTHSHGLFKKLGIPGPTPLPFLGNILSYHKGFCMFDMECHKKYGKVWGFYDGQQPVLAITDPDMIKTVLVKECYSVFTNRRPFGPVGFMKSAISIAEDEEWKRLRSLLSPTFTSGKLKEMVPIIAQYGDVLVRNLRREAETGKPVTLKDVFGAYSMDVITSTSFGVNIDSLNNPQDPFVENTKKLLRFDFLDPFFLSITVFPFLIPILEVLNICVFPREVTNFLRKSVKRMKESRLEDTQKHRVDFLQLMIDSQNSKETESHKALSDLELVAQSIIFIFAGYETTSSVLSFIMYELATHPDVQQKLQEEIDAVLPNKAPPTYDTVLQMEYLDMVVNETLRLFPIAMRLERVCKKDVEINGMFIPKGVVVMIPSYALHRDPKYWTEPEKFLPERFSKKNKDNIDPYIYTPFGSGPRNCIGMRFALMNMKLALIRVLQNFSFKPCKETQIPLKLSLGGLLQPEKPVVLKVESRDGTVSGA
In short: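 Recombinant human CYP3A4 converts a proluciferin substrate to luciferin over 1 h at room temperature after NADPH regeneration solution is added (compound preincubated 10 min); detection reagent stops reaction, luminescence read 20 min later as relative units.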

[11] = target: Cytochrome P450 2C19 (Homo sapiens) (UniProt P33261); assay: Cytochrome P450 Family 2 Subfamily C Member 19 (CYP2C19) small molecule antagonists: luciferase reporter qHTS assay (AID 1671197); further: nearly all actives have a fitted effect of over 65% in size; further: potency means the concentration at half of the fitted maximal effect
Chain of Cytochrome P450 2C19 (Homo sapiens) (P33261 whole entry, looked up): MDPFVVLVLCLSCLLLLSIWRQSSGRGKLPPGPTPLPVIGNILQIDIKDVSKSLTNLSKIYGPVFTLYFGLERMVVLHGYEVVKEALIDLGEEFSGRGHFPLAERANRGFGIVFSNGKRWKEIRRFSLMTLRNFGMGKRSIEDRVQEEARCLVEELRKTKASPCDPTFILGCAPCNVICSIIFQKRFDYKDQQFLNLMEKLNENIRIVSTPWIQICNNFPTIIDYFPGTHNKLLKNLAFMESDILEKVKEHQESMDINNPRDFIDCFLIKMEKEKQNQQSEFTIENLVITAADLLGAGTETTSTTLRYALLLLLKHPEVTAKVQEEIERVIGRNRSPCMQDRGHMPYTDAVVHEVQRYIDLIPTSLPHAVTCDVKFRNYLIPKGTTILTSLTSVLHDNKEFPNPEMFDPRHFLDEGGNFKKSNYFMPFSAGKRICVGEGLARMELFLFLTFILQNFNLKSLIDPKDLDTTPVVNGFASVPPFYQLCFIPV
In short: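 Relative luminescence units recorded 20 min after the detection reagent stopped a 1 h, 37C CYP2C19 reaction on proluciferin substrate, which was started by NADPH regeneration following 10 min room-temperature compound preincubation; ketoconazole positive control.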

[12] = target: Cytochrome P450 1A2 (Homo sapiens) (UniProt P05177); assay: Cytochrome P450 Family 1 Subfamily A Member 2 (CYP1A2) small molecule antagonists: luciferase reporter qHTS assay (AID 1671199)
Chain of Cytochrome P450 1A2 (Homo sapiens) (P05177 whole entry, looked up): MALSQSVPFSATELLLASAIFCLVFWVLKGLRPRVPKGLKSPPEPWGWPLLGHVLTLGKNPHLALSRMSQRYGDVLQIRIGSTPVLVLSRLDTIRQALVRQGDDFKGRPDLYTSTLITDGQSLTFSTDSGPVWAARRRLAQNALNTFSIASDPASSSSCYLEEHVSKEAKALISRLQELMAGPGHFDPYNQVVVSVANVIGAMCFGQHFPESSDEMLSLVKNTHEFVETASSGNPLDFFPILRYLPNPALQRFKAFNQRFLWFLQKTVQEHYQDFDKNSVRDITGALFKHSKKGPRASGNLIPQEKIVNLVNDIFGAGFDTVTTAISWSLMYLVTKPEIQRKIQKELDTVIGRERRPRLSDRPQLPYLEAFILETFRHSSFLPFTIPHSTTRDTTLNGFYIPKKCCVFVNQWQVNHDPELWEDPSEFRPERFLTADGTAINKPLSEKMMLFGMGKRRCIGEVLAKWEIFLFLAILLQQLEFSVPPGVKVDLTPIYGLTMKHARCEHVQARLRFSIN
In short: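 Quantitative high-throughput format using the P450-Glo CYP1A2 system. Reaction initiated by NADPH regeneration solution, 1 h at room temperature, then stopped with detection reagent; luminescence measured 20 min later.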

[13] = target: Nuclear receptor subfamily 1 group I member 2 (Rattus norvegicus) (UniProt Q9R1A7); assay: Rat pregnane X receptor (rPXR) activation by small molecules, qHTS assay (AID 1346983); conditions: rPXR luciferase reporter cells, One-Glo luminescence, 24 h; stronger effect = higher value; further: nearly all actives have a fitted effect of over 20% in size
Chain of Nuclear receptor subfamily 1 group I member 2 (Rattus norvegicus) (Q9R1A7 whole entry, looked up): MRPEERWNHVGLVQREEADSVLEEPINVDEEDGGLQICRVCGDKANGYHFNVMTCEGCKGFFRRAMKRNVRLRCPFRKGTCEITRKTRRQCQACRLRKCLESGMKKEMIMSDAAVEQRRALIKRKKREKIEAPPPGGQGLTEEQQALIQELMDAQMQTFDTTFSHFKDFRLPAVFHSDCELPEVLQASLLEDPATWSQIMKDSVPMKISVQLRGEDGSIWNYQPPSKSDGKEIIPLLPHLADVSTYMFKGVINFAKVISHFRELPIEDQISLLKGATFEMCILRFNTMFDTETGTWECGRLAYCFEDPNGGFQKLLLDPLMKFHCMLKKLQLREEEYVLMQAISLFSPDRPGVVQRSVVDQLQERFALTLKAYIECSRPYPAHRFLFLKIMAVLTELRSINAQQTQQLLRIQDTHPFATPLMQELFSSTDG
In short: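 Luminescent readout (One-Glo luciferase, 30 min room temperature) followed 24 hr compound treatment at 37 C of rPXR cells plated 2,000 per well and preincubated 5hr; qHTS format with compounds delivered in DMSO.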

[14] = target: Nuclear receptor subfamily 1 group I member 2 (Homo sapiens) (UniProt O75469); assay: CYP3A4 induction through human pregnane X receptor (PXR) by small molecules, qHTS assay (AID 1346984); further: nearly all actives have a fitted effect of over 40% in size
In short: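 Human PXR activation is tracked via CYP3A4 promoter-luciferase in DPX-2 (HepG2) cells. Compounds treat cells for 24hr at 37C, and luminescence is read after One-Glo.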

Structure (SMILES) | Potency [1] | Potency [2] | Potency [3] | Potency [4] | Potency [5] | Potency [6] | Potency [7] | Potency [8] | Potency [9] | Potency [10] | Potency [11] | Potency [12] | max activation [13] | Potency [14]
CC(=O)OCCC(C)C | inactive | inactive | inactive | inactive | inactive | inactive | inactive | inactive | inactive | inactive | – | – | – | –
CC1=CC(=O)CC(C)(C)C1 | inactive | inactive | inactive | inactive | inactive | 62.9 µM (active) and inactive | inactive | inactive | inactive | inactive | – | – | – | –
CC(=O)C(C)C | inactive | inactive | 63.4 µM (active) and inactive | inactive | inactive | inactive | inactive | inactive | inactive | inactive | – | – | – | –
O=[N+]([O-])c1cc(C(F)(F)F)ccc1Cl | inactive | inactive | inactive | inactive | inactive | inactive | inactive | inactive | inactive | inactive | inactive | – | – | –
CC(=O)CC(=O)N(C)C | inactive | inactive | inactive | inactive | inactive | inactive | inactive | inactive | inactive | inactive | inactive | inactive | – | –
O=Cc1ccc(CO)o1 | inactive | inactive | inactive | inactive | inactive | inactive | inactive | inactive | inactive | inactive | – | inactive | – | –
OC1CCCCC1 | inactive | inactive | inactive | inactive | inactive | inactive | inactive | inactive | inactive | inactive | – | – | – | –
CC1(C)C(=O)N(Cl)C(=O)N1Cl | inactive | inactive | inactive | inactive | inactive | inactive | inactive | inactive | inactive | inactive | – | inactive | – | –
O=c1c(O)c(-c2ccc(O)c(O)c2)oc2cc(O)cc(O)c12 | inactive | inactive | 54.5 µM (active) | inactive | 48.6 µM (active) and 54.5 µM (active) | – | 63.4 µM (active) and inactive | – | inactive | – | – | – | -3.01% (inactive) | inactive
Oc1ccc(Cc2ccccc2O)cc1 | inactive | inactive | inactive | inactive | inactive | 61.9 µM (active) | inactive | – | inactive | inactive | – | inactive | – | –
CC(O)CNCC(C)O (stereo unspecified) | inactive | inactive | inactive | inactive | inactive | 61.5 µM (active) and inactive | inactive | 35.8 µM (active) and inactive | inactive | 31.9 µM (active) and inactive | – | – | – | –
Cc1ccc(C)c(S(=O)(=O)O)c1 | inactive | inactive | inactive | inactive | inactive | inactive | 64.4 µM (active) and inactive | inactive | inactive | inactive | inactive | – | – | –
CCc1cccc(O)c1 | inactive | inactive | inactive | inactive | inactive | inactive | inactive | inactive | inactive | inactive | 40.8 µM (active) | – | – | –
OB(O)O | inactive | inactive | inactive | inactive | inactive | – | inactive | inactive | inactive | inactive | – | inactive | -0.586% (inactive) | inactive
C[n+]1ccn(CCO)c1 | inactive | inactive | inactive | inactive | inactive | inactive | inactive | inactive | inactive | inactive | – | – | – | –
CCCCC(=O)O | inactive | inactive | inactive | inactive | inactive | inactive | inactive | inactive | inactive | inactive | – | inactive | – | –
CCCCCCCC(=O)O | inactive | inactive | inactive | inactive | inactive | inactive | inactive | inactive | inactive | inactive | 38.5 µM (active) and inactive | – | 0.66% (inactive) | inactive
OCC(CO)(CO)CO | inactive | inactive | inactive | inactive | inactive | inactive | inactive | inactive | inactive | inactive | – | inactive | – | –
OCc1ccc(Cl)cc1Cl | inactive | inactive | inactive | inactive | inactive | inactive | inactive | inactive | inactive | inactive | inactive | – | -2.12% (inactive) | inactive
COc1ccc2cc3[n+](cc2c1OC)CCc1cc2c(cc1-3)OCO2 | inactive | inactive | inactive | inactive | 54.9 µM (active) | inactive | 180 nM (active) and 2.19 µM (active) | inactive | inactive | – | 20.2 µM (active) and inactive | – | – | –
